“And” between values parts separate entries of the source, which are not always exact repeats. Equal entries are not always repeated. Unmarked numbers belong to inactive results. Inconclusive results are not listed. The source made the active and inactive calls. Unless noted, calls come from the whole dose curve; as a rule, active = well fitted curve in the direction sought with a large enough effect; inconclusive = small, poorly fitted or top-dose-only effect, or another doubt; inactive = no such curve, though single readings can be large; an effect the other way counts as inactive or inconclusive.

For one experiment, the system named is Tov112D. As to the kind of experiment: Primary qHTS to identify gynecologic anti-cancer compounds using libraries of approved drugs and bioactive compounds (AID 1345084). Note: % is set by controls: 0 for no effect and ±100 for the full control effect; nearly all actives have a fitted effect of over 55% in size. The settings on record: Gynecologic cancer cell panel viability, ATPlite luminescence, 48 h; series mostly up to 57.5 µM. The gist of the method: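 In this quantitative HTS, cell killing is estimated from loss of ATP-dependent luciferase light. Cells see five compound concentrations over a 48 h exposure.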
(qHTS replaces the single test concentration by a dilution series.)

Experiment [1] in a line: Drug repurposing screens with cells derived from glioblastoma tumor samples (AID 1345199). For activity, negative = cell killing: % is set by controls: 0 for no effect and ±100 for the full control effect. Note: nearly all actives have a fitted effect of over 40% in size. Note: potency is the fitted concentration of half-maximal effect. To be noted: GBM patient neurospheres viability, ATP luminescence, 48 h. The gist of the method:
(§1)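 Four patient lines of CD133+ GBM neurospheres were screened at several concentrations; hits were retested in those lines plus three slower-growing GBM lines, using 48-hour treatment and ATP-based viability.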

In a further experiment the test system is astro. Described as above. To be noted: viability, ATP luminescence, 48 h; series mostly up to 45.9 µM. The gist of the method: as §1
The target in experiment [2] is Nuclear receptor subfamily 1 group I member 2 (Rattus norvegicus) (UniProt Q9R1A7). As to the kind of experiment: qHTS assay for small molecule activators of the rat pregnane X receptor (rPXR) signaling pathway (AID 651751; call rule not given here; note: 0% is about no effect). The settings on record: rPXR reporter cells, luciferase (One-Glo), 24 h.
A short description of experiment [3]: qHTS assay for small molecule activators of the human pregnane X receptor (PXR) signaling pathway (AID 720659; call rule not given here; note: 0% is about no effect).
Where [4] appears, read: at 20 µM (top of the series), tumour line C.
The mark [5] stands for this setting: at 21.2 µM (top of the series), tumour line B.
[6] abbreviates: at 21.2 µM (top of the series), tumour line D.
[7] abbreviates: at 45.9 µM (top of the series), tumour line B.
The mark [8] stands for this setting: at 45.9 µM (top of the series), tumour line D.
[9] abbreviates: at 46.1 µM (top of the series), tumour line C.

Nuclear receptor subfamily 1 group I member 2 (Rattus norvegicus), sequence (Q9R1A7 whole entry, looked up): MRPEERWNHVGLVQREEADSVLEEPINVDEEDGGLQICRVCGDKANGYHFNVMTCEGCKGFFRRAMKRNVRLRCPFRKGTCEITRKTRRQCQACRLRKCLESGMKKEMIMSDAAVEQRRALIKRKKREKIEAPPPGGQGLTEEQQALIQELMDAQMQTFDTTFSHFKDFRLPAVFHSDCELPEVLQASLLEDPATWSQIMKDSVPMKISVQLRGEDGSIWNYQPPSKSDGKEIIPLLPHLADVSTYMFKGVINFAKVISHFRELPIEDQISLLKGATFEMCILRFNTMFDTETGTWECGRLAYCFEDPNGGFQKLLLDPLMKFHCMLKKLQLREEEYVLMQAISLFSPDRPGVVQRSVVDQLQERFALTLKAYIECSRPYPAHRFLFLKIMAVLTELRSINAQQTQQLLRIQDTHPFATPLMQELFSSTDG

As for `O=C1OC(CN2CCOCC2)CN1/N=C/c1ccc([N+](=O)[O-])o1` (stereo unspecified), the Potency result in the experiment with Tov112D and in the experiment with astro was “inactive” in each case. Moreover, the activity, negative = cell killing in experiment [1] (setting [4]) is -25.2%; in experiment [1] (setting [5]), 2.66%; in experiment [1] (setting [6]) it was -3.22%.

For the molecule `Cn1c(=O)c2[nH]c(Br)nc2n(C)c1=O`, the Potency entry with Tov112D and in the experiment with astro was “inactive” in each case. For the same molecule, the activity, negative = cell killing in experiment [1] (setting [7]) was -10.3%; in experiment [1] (setting [8]) it was -8.55%; in experiment [1] (setting [9]), -9.05%.

On to `O=C1OC2(c3ccccc31)c1cc(Br)c(O)c(Br)c1Oc1c2cc(Br)c(O)c1Br`, for which the Potency entry in the experiment with Tov112D and with astro was “inactive” in each case. Further, the activity, negative = cell killing in experiment [1] (setting [7]) is -12.6%; in experiment [1] (setting [8]), -6.67%; in experiment [1] (setting [9]), -34.7%.

Consider `COc1cc(NS(=O)(=O)c2ccc(N)cc2)ncn1`, for which the Potency entry in the experiment on Tov112D and in the experiment on astro was “inactive” in each case. Moreover, the values for the activity, negative = cell killing in experiment [1] (setting [4]), in experiment [1] (setting [5]) and in experiment [1] (setting [6]) were 5.16%, 4.65% and -16.4%, respectively.

Turning to `Oc1ccccc1C=NCc1ccccc1`, the Potency entry with Tov112D and with astro was “inactive” each time. Besides, the activity, negative = cell killing in experiment [1] (setting [7]) was -13.2%; in experiment [1] (setting [8]), -14.3%; in experiment [1] (setting [9]), -2.77%.

For `CCCCCCCCOc1ccc(C(=O)c2ccccc2)c(O)c1`, in the experiment on Tov112D, the Potency entry is “inactive”. For the same molecule, the activity, negative = cell killing in experiment [1] (setting [7]) was -18.7%; in experiment [1] (setting [8]), -9.16%; in experiment [1] (setting [9]), -24.6%. Besides, in experiment [2], the max response was -1.61%. In experiment [3], the molecule was called inactive.

In the case of `O=C(Nc1ccc([N+](=O)[O-])cc1)Nc1ccc([N+](=O)[O-])cc1`, the Potency entry in the experiment on Tov112D and with astro was “inactive” throughout. Also, the activity, negative = cell killing is -14.3% in experiment [1] (setting [8]) and -15.7% in experiment [1] (setting [9]).

In the case of `CC(=O)OCC(=O)[C@H]1CC[C@H]2[C@@H]3CCC4=CC(=O)CC[C@]4(C)[C@H]3CC[C@]12C`, the Potency result in the experiment on Tov112D and with astro was “inactive” each time. For the same molecule, in experiment [1] (setting [9]), the activity, negative = cell killing is -12.5%. Also, the Potency in experiment [1] (tumour line A) is 8.91 µM (active).

With `C=CCN1CCc2nc(N)sc2CC1`, the Potency result with Tov112D and in the experiment on astro was “inactive” each time. Moreover, the activity, negative = cell killing in experiment [1] (setting [7]) is -26.9%; in experiment [1] (setting [8]), -19.4%; in experiment [1] (setting [9]), -3.6%.

On to `CCCCC(CC)CN1CN(CC(CC)CCCC)CC(C)(N)C1` (stereo unspecified), for which the Potency entry in the experiment with Tov112D and in the experiment on astro was “inactive” each time. For the same molecule, the values for the activity, negative = cell killing in experiment [1] (setting [4]), in experiment [1] (setting [5]) and in experiment [1] (setting [6]) were -6.58%, -11% and -24%, respectively.

Consider `O=[N+]([O-])c1cccc(S(=O)(=O)NCCNS(=O)(=O)c2cccc([N+](=O)[O-])c2)c1`, for which the Potency entry in the experiment with Tov112D and with astro was “inactive” each time. The results for the activity, negative = cell killing in experiment [1] (setting [7]), in experiment [1] (setting [8]) and in experiment [1] (setting [9]) were -14.3%, -9.35% and -36.6%, respectively.

For `CCCCc1cc2ccccc2c(OCCN(C)C)n1`, the Potency entry with Tov112D and in the experiment on astro was “inactive” each time. For the same molecule, the activity, negative = cell killing in experiment [1] (setting [4]) was -4.36%; in experiment [1] (setting [5]), -17.4%.

Regarding `O=S(=O)(O)c1ccc(O)cc1`, the Potency entry with Tov112D and in the experiment on astro was “inactive” each time. Moreover, the activity, negative = cell killing was -17.6% in experiment [1] (setting [7]), -11% in experiment [1] (setting [8]) and -1.85% in experiment [1] (setting [9]).

Regarding `C=C1c2cccc(O)c2C(O)=C2C(=O)[C@]3(O)C(O)=C(C(N)=O)C(=O)[C@@H](N(C)C)[C@@H]3[C@@H](O)[C@H]12`, the Potency result in the experiment on Tov112D and in the experiment on astro was “inactive” in each case. In addition, the results for the activity, negative = cell killing in experiment [1] (setting [4]) and in experiment [1] (setting [5]) were -24.5% and -7.73%, respectively.

For the molecule `CN(C)CCN1C(=O)c2ccccc2N(C)c2ccccc21`, the Potency entry in the experiment with Tov112D and in the experiment with astro was “inactive” each time. Moreover, the activity, negative = cell killing was -10.1% in experiment [1] (setting [7]), -18.4% in experiment [1] (setting [8]) and 4.2% in experiment [1] (setting [9]).

Regarding `COc1cc([C@H]2Oc3cc([C@H]4Oc5cc(O)cc(O)c5C(=O)[C@@H]4O)ccc3O[C@@H]2CO)ccc1O`, in the experiment on Tov112D, the Potency result is “inactive”. The activity, negative = cell killing in experiment [1] (setting [7]) was -0.835%; in experiment [1] (setting [8]), -13.1%; in experiment [1] (setting [9]), -7.07%. Moreover, the molecule was classed as inactive in experiment [3].

With `NC1CCN(c2nc3c(cc2F)c(=O)c(C(=O)O)cn3-c2ccc(F)cc2F)C1` (stereo unspecified), the Potency result with Tov112D and with astro was “inactive” each time. The activity, negative = cell killing was -3.86% in experiment [1] (setting [7]); -30% in experiment [1] (setting [8]); -29.1% in experiment [1] (at 46 µM (top of the series), tumour line A).

Regarding `CN1CCN(c2c(F)cc3c(=O)c(C(=O)O)cn4c3c2SCC4)CC1`, the Potency entry in the experiment with Tov112D and with astro was “inactive” in each case. Moreover, the activity, negative = cell killing is -10.6% in experiment [1] (setting [7]) and -19.6% in experiment [1] (setting [9]).

On to `CCCCCCCCCCC[C@@H](C[C@@H]1OC(=O)[C@H]1CCCCCC)OC(=O)[C@H](CC(C)C)NC=O`, for which the Potency entry in the experiment with Tov112D was “inactive”. Moreover, the activity, negative = cell killing in experiment [1] (setting [8]) is -23%. In addition, the values for the Potency (in experiment [1] (tumour line A); in the experiment with astro) were 10 µM (active) and 22.4 µM (active), respectively.

Consider `COc1ccc(C(=O)c2ccccc2)c(O)c1`, for which the Potency entry in the experiment with Tov112D and with astro was “inactive” in each case. Also, the activity, negative = cell killing in experiment [1] (setting [7]) was 1.18%; in experiment [1] (setting [8]), -2.35%; in experiment [1] (setting [9]), -6.38%. Besides, the max response in experiment [2] was 7.56% and 2.38%.

These data come from PubChem BioAssay (NCATS).
